The list is not random: actives were taken first. Their share in the collection is about 3%.
TRAIL sens C8 – caspase-8 TRAIL sensitization. NB7+C8 cells + TRAIL, ATPlite viability luminescence. inhibition (viability loss, TRAIL sensitization), % at 10 µM. hit rate 1% among 360,000. AID 624354;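 active means compounds causing at least 50% loss of cell viability in the single-dose screen, relative to plate controls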
SENP8 block-1 – SENP8 protease inhibition | Q96LD8 | purified SENP8, Z-RLRGG-aminoluciferin cleavage, luminescence | inhibition, % at 10 µM | hit rate 1.2% among 330,000; in the data active means inhibition above about 50%
Target sequence (Q96LD8 whole entry, looked up): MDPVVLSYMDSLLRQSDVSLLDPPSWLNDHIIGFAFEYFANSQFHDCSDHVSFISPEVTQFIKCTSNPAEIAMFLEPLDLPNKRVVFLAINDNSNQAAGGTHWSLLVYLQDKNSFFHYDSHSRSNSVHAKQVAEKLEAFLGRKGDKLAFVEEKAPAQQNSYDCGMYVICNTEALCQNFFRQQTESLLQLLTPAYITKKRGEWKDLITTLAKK
SENP6 block – inhibitors of human SENP6 protease; Q9GZR1; Recombinant SENP6 catalytic domain, aminoluciferin luminescence; inhibition, % at 10 µM; hit rate 1.8% among 330,000; AID 2599;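 active means inhibition above about 50% at the single tested dose, limit read from the data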
SENP8 block-2 – blocks human SENP8 cleavage of Nedd8 substrate | recombinant SENP8, Nedd8 substrate fluorescence | AID 602440 | hit rate 0.64% among 360,000 | Q96LD8 | inhibition, % at 20 µM; in the data active means inhibition mostly above about 40%, no sharp cut-off; inactive means mostly below about 27%
SENP7 inh – blocks the human protease SENP7 | hit rate 1.5% among 330,000 | recombinant SENP7, Z-RLRGG-aminoluciferin luminescence, 40 min | inhibition, % at 5 µM | Q9BQF6;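 active means inhibition above about 50% at the single test dose, limit read from the data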
PPC-1+TRAIL kill – compounds killing PPC-1 cancer cells with TRAIL present (potentiator screen, no TRAIL-free arm) | PPC-1 cells + TRAIL, ATPLite viability luminescence | cell killing (% activity), % at 4 µM or 5 µM | hit rate 0.41% among 220,000 | AID 1443;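 active means cell killing above 50% in the first pass at 4 µM, then a duplicate retest at 5 µM averaging 50% or more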
SENP8 conf – confirmation of human SENP8 protease inhibitors | shares compounds with SENP7 inh | hit rate 40% among 6,200 | Recombinant SENP8, Z-RLRGG-aminoluciferin luminescence, 60 min | inhibition, % at 12.5 µM;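 active means mean inhibition across replicates above about 50%, limit read from the data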
SENP6 confirm – confirmation of human SENP6 protease inhibitors | inhibition, % at 12.5 µM | shares compounds with SENP7 inh | recombinant SENP6, Z-RLRGG-aminoluciferin luminescence | hit rate 58% among 6,200 | AID 488915
SENP7 confirm – human SENP7 inhibition, confirmed; shares compounds with SENP7 inh; recombinant SENP7, Z-RLRGG-aminoluciferin luminescence, 40 min; inhibition, % at 12.5 µM; hit rate 69% among 6,200
Casp3 select – inhibits human caspase-3 in SENP selectivity test. AID 488918. shares compounds with SENP7 inh. purified caspase-3, Z-DEVD-aminoluciferin luminescence, 60 min. hit rate 60% among 6,200. inhibition, % at 12.5 µM;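 active means mean inhibition above about 50%, limit read from the data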
Target sequence (P42574 28-227 limits assumed): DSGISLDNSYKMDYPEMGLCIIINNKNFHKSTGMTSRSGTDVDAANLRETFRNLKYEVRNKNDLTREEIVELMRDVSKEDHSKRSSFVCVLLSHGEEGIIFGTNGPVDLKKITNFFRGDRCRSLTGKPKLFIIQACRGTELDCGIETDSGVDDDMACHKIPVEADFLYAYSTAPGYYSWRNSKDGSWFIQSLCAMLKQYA
SENP luc ctr – counter-screen for SENP inhibitors: luminescence interference; AID 488919; shares compounds with SENP7 inh; Pre-incubated SENP8/Z-RLRGG-aminoluciferin, luciferase luminescence interference; inhibition, % at 12.5 µM; hit rate 39% among 6,200;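 active means mean inhibition above about 50% when retested at one dose, limit read from the data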
Each line names hits and unclear results; the compound was inactive in the other large screens (follow-up assays come after a bar, where shown).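 How the source made its calls, unless noted: active means mean inhibition above about 50% in the one-dose retest (limit read from the data); inactive means the rest.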

N#Cc1ccccc1S(=O)(=O)N1CCN(C(=O)CN(Cc2ccco2)Cc2cccs2)CC1	none (no result: SENP8 block-1, SENP6 block, SENP7 inh, PPC-1+TRAIL kill)
O=C(Nc1ccc2c(c1)CCC2)Nc1ccccc1Cl	SENP8 block-1 91.2, SENP6 block 94.6, SENP7 inh 94.4 (no result: PPC-1+TRAIL kill) | SENP8 conf inactive | SENP6 confirm 92.9 | SENP7 confirm 72.3 | Casp3 select 81.4 | SENP luc ctr inactive
COc1ccccc1NC(=O)COC(=O)c1ccc([N+](=O)[O-])s1	SENP8 block-1 72, SENP6 block 91, SENP7 inh 51 | SENP8 conf 75 | SENP6 confirm 85 | SENP7 confirm inactive | Casp3 select inactive | SENP luc ctr inactive
Cc1cc2nc(-c3cccnc3SCC(=O)NCc3ccco3)[nH]c2cc1C	TRAIL sens C8 61.5, SENP8 block-1 74.5, SENP6 block 83.8, SENP7 inh 88.1 (no result: PPC-1+TRAIL kill) | SENP8 conf 90.7 | SENP6 confirm 89.5 | SENP7 confirm 97.8 | Casp3 select 90.3 | SENP luc ctr 85.7
Cc1nc2cc(NC(=O)c3ccc(Br)s3)ccc2s1	TRAIL sens C8 63, SENP6 block 70, SENP7 inh 70 (no result: PPC-1+TRAIL kill) | SENP8 conf inactive | SENP6 confirm 51 | SENP7 confirm 91 | Casp3 select inactive | SENP luc ctr inactive
CCc1ccccc1OCC(=O)NNCC(=O)Nc1cccc(C#N)c1	none (no result: PPC-1+TRAIL kill)
O=C(NNC(=O)c1ccc(-c2ccccc2)cc1)c1ccccc1	SENP7 inh 61.8 | SENP8 conf inactive | SENP6 confirm inactive | SENP7 confirm 82.0 | Casp3 select 80.2 | SENP luc ctr inactive
O=c1[nH]c(C2CCN(S(=O)(=O)c3cccc([N+](=O)[O-])c3)CC2)nc2c1nnn2Cc1ccccc1	none (no result: PPC-1+TRAIL kill)
CCOC(=O)c1sc(NC(=O)c2ccccc2OC)nc1C	TRAIL sens C8 60.9, SENP8 block-1 97.7, SENP6 block 97.0, SENP7 inh 101.7 | SENP8 conf 79.8 | SENP6 confirm 70.3 | SENP7 confirm 99.3 | Casp3 select 63.3 | SENP luc ctr inactive
Cc1cc(C)c[n+](C2=C([O-])c3ccccc3C(=O)/C2=N\S(=O)(=O)c2cccs2)c1	SENP6 block 54.8, SENP8 block-2 75.0 | SENP8 conf inactive | SENP6 confirm 58.9 | SENP7 confirm inactive | Casp3 select inactive | SENP luc ctr inactive
Cc1cc(C)nc(N2C(=O)CC(C(=O)O)NC2=NCCc2c[nH]c3ccccc23)n1 (stereo not given)	none
COC(=O)c1ccc(C(=O)OC)c(NC2=NS(=O)(=O)c3ccccc32)c1	none
CC(C)[C@H](NC(=O)OC(C)(C)C)c1cc(C(=O)N2CCOCC2)c(N)s1	none (no result: SENP8 block-1, SENP6 block, SENP7 inh, PPC-1+TRAIL kill)
O=C1c2ccccc2NC(c2cnc3ccccc3n2)N1O (stereo not given)	SENP6 block 72 | SENP8 conf inactive | SENP6 confirm inactive | SENP7 confirm inactive | Casp3 select inactive | SENP luc ctr inactive
O=C(Nc1ccc(NC(=O)c2ccco2)nc1)c1cccc(F)c1	none (no result: PPC-1+TRAIL kill)
COc1ccc(C(=O)C[C@@H]2OC3CCCCC3N2S(=O)(=O)c2ccc(C)cc2)cc1OC (stereo not given in full)	none (no result: SENP8 block-1, SENP6 block, SENP7 inh, PPC-1+TRAIL kill)
Cc1cc[n+](C2=C([O-])c3ccccc3C(=O)/C2=N\S(=O)(=O)c2cccs2)cc1C	SENP6 block 59.7 | SENP8 conf inactive | SENP6 confirm inactive | SENP7 confirm inactive | Casp3 select inactive | SENP luc ctr inactive
O=c1ccc(/C=C/c2ccccc2)nn1Cc1ccccc1	none

Screens as filed in PubChem.
